PubChem BioAssay (NCI)
About 83,000 compounds went through this panel and 20% of them were active in at least one assay; those are over-represented in the sample as a whole.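 Single-concentration screen, 48 h exposure, 96-well plates. Endpoint: percent growth. Below 10 = active.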 Unmarked numbers belong to inactive results. Active and inactive are the calls of the source.

System: MOLT-4 leukemia
Experiment: NCI-60 one-dose screen, 48 h (100 = growth as untreated, 0 = no growth, -100 = all killed)
Settings: 10 µM unless noted
Method: Growth inhibition of the MOLT-4 human tumor cell line is measured as a screen for anti-cancer activity. Cells are grown in 96 well plates and exposed to the test compound for 48 hours. Compounds are tested at a single concentration, which is 10^-5 M for most compounds. The reported endpoint is percent growth (GI% or GIPRCNT), where numbers from 0 - 100% represent growth inhibition, and numbers from -100% - 0 represent cell death. For example, a value of 40 represents 60% growth inhibition. A value of 0 means no net growth occurred over the course of the experiment. A value of -40 indicates 40% of cells at the beginning of the experiment died by the end of the experiment. A value of -100 means all cells are dead at the end of the experiment.
NCI-60 Human Tumor Cell Lines Screen was performed using the standard one-dose NCI protocol, which is described in more detail at https://dtp.cancer.gov/discovery_development/nci-60/default.htm.
Compounds with GIPRCNT values below 10 were considered active. Activity score was based on GIPRCNT using the following formula: […]
Score is 0 for GIPRCNT values of 100 or above, 50 for GIPRCNT values of 0, and 100 for GIPRCNT values of -100.

| SMILES | growth |
| --- | --- |
| CSc1nc(N)n2nccc2n1 | 98.9% |
| CCCCS(=O)(=O)c1cc(Nc2ccc(O)c3c2C(=O)c2ccccc2C3=O)ccc1C | 61.2% |
| CCCCCCCCCCCCCCCCNC(=S)N/N=C/c1ccc(O)cc1O | 48.5% |
| Nc1cc(N)c2nc(NCCc3ccc(Cl)c(Cl)c3)cnc2c1 | -69.9% (active) |
| CCOc1ccc(/C=N/NC(=O)c2cccc3ccccc23)cc1OCC | 88.3% |
| Cc1ccc(C(=O)Nc2ccc(CN3CCN(C)CC3)c(C(F)(F)F)c2)cc1C#Cc1cnc(N)c2ccc(C#N)cc12 | -8.2% (active) |
| N=C(N)c1ccc(-c2ccc(-c3ccc(Cl)cc3)s2)s1 | -59.6% (active) |
| CC(=O)Nc1ccc(S(=O)(=O)Cl)cc1 | 104% |
| O=C(Nc1ccc(-n2cc(-c3ccncc3)c(-c3ccc(Cl)c(O)c3)n2)cc1)Nc1cc(C(F)(F)F)cc(C(F)(F)F)c1 | 9.3% (active) |
| CC(=O)c1nn(-c2ccc(C)cc2)cc1C(=O)c1cc2c(ccc3ccccc32)oc1=O | 102% |
| CC(=O)Nc1nc(C)c(C(=O)N/N=C/N2CCOCC2)s1 | 188% |
| COc1cc(C(=O)Nc2ccc(N(C)C)cc2)cc(OC)c1OC | 92% |
| O=C(Nc1ccc(-n2cc(-c3ccncc3)c(-c3ccc(Cl)c(O)c3)n2)cc1)c1ccc(Cl)c(Cl)c1 | 22.3% |
| O=C(/C=C/c1ccc(Cl)cc1)c1ccc(Cl)cc1 | 81% |
| COc1cc(OC)cc(-c2ccc(-c3ccc(C(=N)N)cc3)s2)c1 | -48.8% (active) |
| COc1cc(OC)c(NC(=O)n2ncc3cc(Nc4ncnc5ccccc45)ccc32)cc1Cl | 96.3% |
| N#Cc1c2cccnc2c2nnc3cc(Cl)c(Cl)cc3n12 | 7.72% (active) |
| Cc1ccc(S(=O)(=O)N/N=C2\CC3CCC2C3)cc1 (stereo not given) | 109% |
| Cc1ccc(C(=O)NN)cc1 | 93% |
| Nc1nc2c(c3ncncc13)C(c1cccc(C(F)(F)F)c1)Cc1ncncc1-2 (stereo not given) | 29.2% |

| SMILES | growth |
| --- | --- |
| O=C1CCNC1 | 98.8% |
| CCC(CCCN1C(=O)c2ccccc2C1=O)Nc1cc(OC)cc2cccnc12 (stereo not given) | 73.8% |
| O=C(OCC1CC2(Cl)C(Cl)=C(Cl)C1(Cl)C2(Cl)Cl)C1C(C(=O)OCC2CC3(Cl)C(Cl)=C(Cl)C2(Cl)C3(Cl)Cl)C2(Cl)C(Cl)=C(Cl)C1(Cl)C2(Cl)Cl (stereo not given) | 85% |
| CC(Br)c1nc2ccccc2cc1C(N)=O (stereo not given) | 86.4% |
| CCCCN(CCCC)CC(O)CN(CC)CC (stereo not given) | 96% |
| O=C(N/N=C\c1ccc(Cl)cc1)C(=O)N/N=C\c1ccc(Cl)cc1 | 98.1% |
| COc1ccc(/C=N/c2cc(C(C)(C)C)nn2-c2ccccc2)cc1 | 96% |
| COc1nc(OC)nc(-c2cc(C(=O)c3ccc(Br)cc3)n3cc(C)cc(C)c23)n1 | 96.6% |
| CC1=NN(c2cccc(Cl)c2)C(=O)/C1=C\c1cn(-c2nc(N3CCOCC3)nc(N3CCOCC3)n2)c2ccccc12 | 106% |
| CN(CCC#N)c1ccc(/C=C(\C#N)c2cccc(C(F)(F)F)c2)cc1 | 53.8% |
| C/C(=N\Nc1ccc(Cl)cn1)c1ccc2ccccc2n1 | 3.63% (active) |
| Nc1nc2c(c3cnccc13)C(c1ccc(Cl)c(Cl)c1)Cc1cnccc1-2 (stereo not given) | 2.48% (active) |
| COc1cc2oc(-c3ccc(NC(=O)c4ccccc4)cc3)cc(=O)c2c(OC)c1OC | 92.2% |
| CCCC(=O)NNc1[nH]c(-c2cc(OC)c(OC)c(OC)c2)cc1C(=O)OCC | 1.13% (active) |
| COc1ccc(CN2C(=O)/C(=C\C(=O)c3ccc(OCCN4CCCC4)cc3)c3ccccc32)cc1 | 5.57% (active) |
| O=P(OCCCl)(OCCCl)C(O)c1ccccc1Cl (stereo not given) | 99.8% |
| Cn1c2ccccc2c2ccccc21 | 89.7% |
| COc1ccc(Cn2cc3c(c2-c2ccc(O)cc2)CCc2cnoc2-3)cc1 | 24.3% |
| COc1ccc(-c2nc(SCC(C)C)nc(Nc3ccc(C(=O)O)cc3)c2C#N)cc1 | 82.7% |
| C[C@]12C=CC(=O)C=C1[C@@H](F)C[C@@H]1[C@@H]2[C@@H](O)C[C@@]2(C)[C@H]1CC[C@]2(O)C(=O)CO | 108% |
